Screens: PubChem, several laboratories
Hits are enriched below; roughly 2.1% of the tested compounds scored in any of these assays.
TPT1 inh: inhibitors of Candida albicans tRNA 2'-phosphotransferase TPT1. recombinant caTPT1, FP RNA substrate dephosphorylation. inhibition, % at 5 µM. hit rate 0.81% among 300,000;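 active = inhibition above the mean of all tested compounds plus 3 SD, set per screening campaign, cut at about 24% in these data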
Myeloid diff 2: promotes myeloid progenitor differentiation; ER-HoxA9 myeloid progenitors, lysozyme-GFP differentiation, flow cytometry; calls only at 10 µM; AID 624256; hit rate 1% among 360,000;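 active = normalized GFP-positive differentiation at or above the plate's own cutoff, the solvent-only control mean plus 3 SD; inconclusive = no clear call, values can overlap the other calls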;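 also: cells exposed to compound for four days before flow analysis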
HNF4A DNA FP: change in binding of human HNF4 alpha to DNA; P41235; HNF4a-FITC DNA binding, fluorescence polarization, 1 h; activity change, % at 10 µM; hit rate 0.3% among 360,000; in the data active = activity change above about 30%, passing the limit was not always enough
Rpn11 inh: Rpn11 (human) deubiquitinase inhibition | human 26S proteasome, Ub4-pepOG fluorescence polarization; 20S core pre-blocked with epoxomicin | O00487 | hit rate 0.59% among 360,000 | inhibition, % at 20 µM;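 active = inhibition at 20 µM, scaled to each plate's controls, above about 33%, limit read from the data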
Target sequence (O00487 whole entry, looked up): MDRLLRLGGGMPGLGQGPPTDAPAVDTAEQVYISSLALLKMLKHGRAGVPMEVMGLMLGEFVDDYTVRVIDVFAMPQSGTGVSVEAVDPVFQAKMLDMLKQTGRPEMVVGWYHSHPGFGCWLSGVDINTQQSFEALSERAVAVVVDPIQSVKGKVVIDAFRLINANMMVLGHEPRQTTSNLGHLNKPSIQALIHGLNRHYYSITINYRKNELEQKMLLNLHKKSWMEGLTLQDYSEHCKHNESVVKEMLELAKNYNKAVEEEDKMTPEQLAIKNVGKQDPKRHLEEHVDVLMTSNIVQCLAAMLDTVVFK
TPT1 inh confirm: confirmation of Candida albicans TPT1 inhibitors. shares compounds with TPT1 inh. recombinant caTPT1, fluorescence polarization, RNase T1 coupled. inhibition, % at 5 µM. hit rate 74% among 2,400. AID 2149;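 active = inhibition above the primary screen limit, the mean inhibition of all tested compounds plus 3 SD, cut at about 25% in these data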
RNase T1 inh: blocks Aspergillus oryzae RNase T1, a TPT1 counter-screen | hit rate 83% among 2,400 | RNase T1 cleavage, fluorescence polarization, 1536-well | inhibition, % at 5 µM | shares compounds with TPT1 inh;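 active = inhibition above the solvent-only control well mean plus 3 SD, limit set per screening run, cut at about 23% in these data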;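 also: inhibitors block cleavage so intact labeled substrate keeps polarization high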
Target sequence (P00651 whole entry, looked up): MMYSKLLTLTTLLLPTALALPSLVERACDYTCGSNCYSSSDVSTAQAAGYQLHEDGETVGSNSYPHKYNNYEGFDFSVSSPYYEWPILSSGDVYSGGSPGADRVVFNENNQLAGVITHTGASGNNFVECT
Rpn11 inh conf: Rpn11 inhibition confirmation, single concentration; shares compounds with Rpn11 inh; purified human 26S proteasome, Ub4-pepOG fluorescence polarization; proteasome pretreated with epoxomicin; inhibition, % at 20 µM; hit rate 29% among 1,900; AID 602318
MMP-2 counter: blocks human MMP-2, flagging nonselective RPN11 hits. shares compounds with Rpn11 inh. recombinant MMP-2, FRET peptide cleavage fluorescence. inhibition, % at 20 µM. hit rate 4% among 1,900;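 also: human MMP-2 activated beforehand with APMA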
Thrombin FP: thrombin (bovine) inhibition counter-screen. shares compounds with Rpn11 inh. bovine thrombin cleavage of Ub4-pepOG, fluorescence polarization. inhibition, % at 20 µM. hit rate 13% among 1,900. AID 602333;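 active = mean inhibition at least 40% at 20 µM, or signal 3 deviations below plate average, so some actives read negative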
Hits are given with their value; i = inactive; ? = inconclusive; nt = no result shown; + = active, no number. Rule as the data show it, unless noted: active = inhibition above about 40%; inactive = the rest.

SMILES	TPT1 inh	Myeloid diff 2	HNF4A DNA FP	Rpn11 inh	TPT1 inh confirm	RNase T1 inh	others
Cn1c(O)c(/C=C2\C=Nc3ccc(Br)cc32)c(=O)n(C)c1=O	28	i	i	i	i	i
O=C1NC(=S)N(c2ccccc2F)C(=O)/C1=C\c1cccs1	i	i	i	i	nt	nt
CC1CC(C)OP(=O)(OCCC#N)O1 (centres undefined)	nt	i	i	i	nt	nt
S=C(NCCc1ccccc1)N1Cc2cc(N3CCCCC3)ccc2-n2nncc2C1	nt	i	i	i	nt	nt
O=c1[nH]c(CN2CC=C(c3ccccc3)CC2)nc2scc(-c3ccccc3)c12	54	+	i	50	32	45	Rpn11 inh conf=58;MMP-2 counter=i;Thrombin FP=i
O=C1NC(=S)NC(=O)C1=Cc1ccc(Br)s1	i	i	i	i	nt	nt
Clc1cccc(N2Cc3cc(-c4ccccc4)ccc3-n3nncc3C2)c1	nt	i	i	i	nt	nt
CC1C(=O)CC2(C(C)C)CC12 (centres undefined)	nt	i	i	i	nt	nt
Cc1cc(C)c(-n2c(O)c(/C=N/NC(=O)c3ccncc3)c(=O)[nH]c2=O)c(C)c1	24	i	i	i	29	40
O=c1[nH]c(=O)n(CCC2=CCCCC2)c(O)c1C=NCCN1CCNCC1	27	i	i	nt	44	55
CCOc1ccc(N2C(=O)/C(=C\c3cccs3)C(=O)NC2=S)cc1	i	nt	nt	nt	nt	nt
O=C1NC(=O)N(Cc2ccccc2)C(=O)/C1=C\N1CCCc2ccccc21	29	i	i	i	i	i
Cn1cccc1/C=C1/C(=O)NC(=O)N(Cc2ccc(F)cc2)C1=O	i	i	i	i	nt	nt
C1=C(c2c[nH]c3ccccc23)CCNC1	80	nt	nt	nt	50	58
O=C1NC(=O)N(Cc2ccccc2)C(=O)/C1=C\c1ccco1	66	i	i	i	i	23
C#C[C@]1(O)CCC2C3C(=O)C=C4C(Cl)=CCC[C@]4(C)C3CC[C@@]21C (some centres undefined)	nt	i	i	i	nt	nt
N#Cc1ccc(NC(=S)N2Cc3ccccc3-n3nncc3C2)cc1	nt	i	i	i	nt	nt
O=c1[nH]c(=O)n(Cc2ccccc2)c(O)c1/C=C1\C=Nc2ccccc21	58	i	i	nt	i	27
CN1C(=O)/C(=C\c2ccc(Br)s2)C(=O)NC1=S	25	i	i	55	i	27	Rpn11 inh conf=i;MMP-2 counter=i;Thrombin FP=i
O=c1[nH]c(=O)n(Cc2ccccc2)c(O)c1C=NCCCn1ccnc1	48	i	i	i	35	45
CCOc1ccc(N2C(=O)/C(=C/c3ccco3)C(=O)NC2=S)cc1	47	i	i	nt	i	i
O=c1[nH]c(=O)n(Cc2ccco2)c(O)c1C=NCc1ccco1	i	i	i	i	nt	nt
O=C1NC(=O)N(Cc2ccc(F)cc2)C(=O)/C1=C\C=C\c1ccco1	90	i	i	nt	48	63
CN1C(=O)C(=CN2CCN(C(=O)c3ccco3)CC2)C(=O)N(C)C1=S	i	i	i	i	nt	nt
O=Cc1c(C(=O)O)n(Cc2ccc(Cl)cc2)c2ccccc12	77	i	81	nt	174	161
SMILES	TPT1 inh	Myeloid diff 2	HNF4A DNA FP	Rpn11 inh	TPT1 inh confirm	RNase T1 inh	others
O=C1NC(=O)C(=CN2CCc3ccccc32)C(=O)N1	i	i	i	i	nt	nt
NC(Cc1ccc(O)cc1)C(=O)NN=Cc1ccc(N(CCCl)CCCl)cc1 (centres undefined)	nt	?	i	i	nt	nt
C=CCn1c(O)c(C=NCCN2CCNCC2)c(=O)[nH]c1=O	i	i	i	i	nt	nt
CCOc1ccc(N2C(=O)NC(=O)/C(=C/c3cnc(SC)nc3)C2=O)cc1	i	i	i	i	nt	nt
Cc1ccccc1N1C(=O)/C(=C/c2ccco2)C(=O)NC1=S	80	nt	nt	nt	80	i
c1ccc2c(CN3CCCCCC3)c[nH]c2c1	i	?	i	i	nt	nt
COC(=O)[C@@H]1N=C(c2ccc(OC)cc2)O[C@]12C(=O)N(C)c1cccc(Cl)c12	nt	i	i	nt	nt	nt
CCCCN1C(=O)/C(=C\c2ccco2)C(=O)N(CCc2ccccc2)C1=O	43	i	i	i	i	i
O=c1[nH]c(=O)n(Cc2ccco2)c(O)c1C=NCCN1CCOCC1	25	i	i	i	30	42
